LmPK inh: qHTS Assay for Inhibitors of Leishmania Mexicana Pyruvate Kinase (LmPK); Q27686; purified LmPK, Kinase-Glo ATP luminescence, 1 h; Potency, µM (doses to about 57.5 µM), for the others: at the highest dose activity change, negative = inhibition, hits mostly inhibitors; 290,000 tested, 0.37% active; AID 1721, 2009; further: potency means the concentration at half of the fitted maximal effect; on the % scale 0 is the no-effect control and ±100 the full control effect
Target sequence (Q27686 whole entry, looked up): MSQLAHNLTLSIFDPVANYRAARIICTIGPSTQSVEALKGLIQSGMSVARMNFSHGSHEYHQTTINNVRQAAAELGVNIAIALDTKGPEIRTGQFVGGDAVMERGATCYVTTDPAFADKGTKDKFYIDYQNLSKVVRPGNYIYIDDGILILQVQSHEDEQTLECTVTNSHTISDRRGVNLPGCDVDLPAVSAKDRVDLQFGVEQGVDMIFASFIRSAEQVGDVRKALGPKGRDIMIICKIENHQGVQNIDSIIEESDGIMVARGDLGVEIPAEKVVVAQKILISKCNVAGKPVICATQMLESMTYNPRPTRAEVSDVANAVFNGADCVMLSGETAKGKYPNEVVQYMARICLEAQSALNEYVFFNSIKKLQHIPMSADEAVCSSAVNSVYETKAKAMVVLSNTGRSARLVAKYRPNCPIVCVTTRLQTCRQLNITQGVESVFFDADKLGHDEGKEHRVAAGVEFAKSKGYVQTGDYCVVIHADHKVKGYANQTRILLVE
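In 50 mM imidazole pH 7.2 with 7 mM MgCl2, LmPK (0.1 nM) turned over PEP (0.5 mM) and ADP (0.1 mM) for 1 h at room temperature. Luciferase read-out of ATP.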
Shiga toxin inh: A qHTS for Small Molecule Inhibitors of Shiga Toxin | Vero cells, Shiga toxin protein synthesis inhibition reporter | 290,000 tested, 9.2% active | AID 2315, 2010 | inhibition, % at 38.7 µM; in the data active means inhibition mostly above about 28%, no sharp cut-off; inactive means mostly below about 43%; further: 0% is about no effect
CHX counter: Cycloheximide Counterscreen for Small Molecule Inhibitors of Shiga Toxin. cell reporter, cycloheximide protein synthesis inhibition counterscreen. max response, %. 300,000 tested, 12% active. AID 2314, 2010; in the data active means max response mostly above about 13%, no sharp cut-off; inactive means mostly below about 14%; further: read at 38.3 µM for the half of the compounds with a filed dose; 0% is about no effect
Pf growth 48h: Primary qHTS for delayed death inhibitors of the malarial parasite plastid, 48 hour incubation; Potency, µM (series often up to 28.7 µM), for the others: at the top dose activity change, negative = inhibition, usual class: inhibitors; P. falciparum luciferase growth in erythrocytes, 48 h; 310,000 tested, 5.9% active; further: potency means the concentration at half of the fitted maximal effect; on the % scale 0 is the no-effect control and ±100 the full control effect
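Luminescence readout; reporter = integrated firefly luciferase in P. falciparum. RBC culture at 2% hematocrit, 0.1% parasitemia final, 37 C/5% CO2; decreased signal taken as growth inhibition.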
Pf growth 96h: Primary qHTS for delayed death inhibitors of the malarial parasite plastid, 96 hour incubation | P. falciparum luciferase reporter growth, 96 h | Potency, µM (series often up to 28.7 µM), inactives show top-dose activity change, negative = inhibition, most hits filed as inhibitors | 320,000 tested, 6.9% active | AID 504834, 2011; further: potency means the concentration at half of the fitted maximal effect; on the % scale 0 is the no-effect control and ±100 the full control effect
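Erythrocytes infected with luciferase-expressing P. falciparum were dispensed at 2% hematocrit and 0.05% parasitemia (final), then incubated with compounds 96 hours at 37 C in 5% CO2. Luminescence after detection reagent addition reported growth.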
Active calls of the source: *; ? = inconclusive; . = not tested or not shown; [ ] = dose if it differs, or a comment. A selection: hits, their analogues and other compounds. The true share with any hit is near 22%. Unless noted, the call rests on the fitted dose curve; in most records, active means well fitted inhibition curve with a large enough effect; inconclusive means small, poorly fitted or top-dose-only effect, or another doubt; inactive means no such curve, though single readings can be large or run the other way.

SMILES | LmPK inh | Shiga toxin inh | CHX counter | Pf growth 48h | Pf growth 96h
CCOC(=S)N/C(=N\S(=O)(=O)c1ccc(C)cc1)c1ccccc1 | 1% | -3 | 2 | 16% | 20%
Cc1ccc(Cl)cc1N1CCN(C(=O)CCCn2c(=O)c3cccn3c3cccnc32)CC1 | 0% | 8 | 6 | ? | ?
O=S(=O)(Nc1cccc2ncccc12)c1cccs1 | 5% | 6 | 29* | ? | ?
COc1ccc(NC(=O)c2cc(-c3cccs3)on2)c(OC)c1 | 2% | 7 | -7 | -3% | 82%
O=c1[nH]c(CN(CCO)CCO)nc2c1C1(CCCCC1)Cc1ccccc1-2 | 4% | -11 | -6 | -12% | 42%
Cc1nnc(SCC(=O)N2c3ccccc3CC2C)[nH]c1=O (centres undefined) | -1% | -10 | 7 | 0% | -5%
Cn1cccc1C1NC(=O)c2c(sc3c2CCC(C(C)(C)C)C3)N1 (centres undefined) | 1% | 29* | 11* | ? | .
OCCCNCc1ccc(N(c2ccccc2)c2ccccc2)cc1 | 2% | -19 | -7 | ? | 2.3µM*
Cc1ccc2c(c1)COc1c3ccc(C(=O)N[C@@H](CO)C(C)C)cc3nn1-2 | 3% | 74* | 55* | 184% | 226%
CC1=C(C(=O)OCc2ccccc2)C(c2ccc(C(C)(C)C)cc2)NC(=O)N1CCCCCC(=O)O (centres undefined) | 0% | 4 | -4 | ? | ?
Cc1ccc(NC(=O)CSc2nc(=O)n(Cc3ccncc3)c3c2CCC3)c(C)c1 | . | . | . | 19% | 24%
C=CCNC(=S)NNC(=O)c1ccccc1OCC | 3% | -4 | 1 | 30% | 23%
C/C(=N\NC(=O)c1ccccc1F)c1ccc2c(c1)Nc1ccccc1S2 | 3% | 65* | 34* | -12% | ?
CN(C)S(=O)(=O)c1ccc(C(=O)OCC(=O)NCc2ccccc2)cc1 | 4% | -6 | -2 | 13% | 15%
CC(Oc1ccc(F)cc1)C(=O)Nc1ccccc1N1CCCCC1 (centres undefined) | -3% | 10 | -3 | ? | 12µM*
COc1ccc(N(CC(=O)NCCC2=CCCCC2)S(=O)(=O)c2ccccc2F)cc1 | 4% | 8 | 7 | ? | 10µM*
O=C(c1ccc(Cl)cc1)N1CCN(c2ncccn2)CC1 | -5% | -4 | -2 | . | 12%
CC(NC(=O)c1ccc2c(c1)OCO2)C(c1cccs1)N1CCOCC1 (centres undefined) | -4% | -13 | -2 | -13% | 149%
COc1ccc(CCNC(=O)C2CCN(C(=O)c3ccc(Br)cc3)CC2)cc1 | 10% | . | -1 | ? | ?
CCCCN(C)S(=O)(=O)c1ccc(C(=O)Nc2nnc(CSC)o2)cc1 | 0% | -19 | -1 | ? | 13µM*
CCCc1cc(=O)oc2cc(OC(C)C(=O)NCc3ccccn3)c(Cl)cc12 (centres undefined) | -10% | 10 | -12 | -8% | 10µM*
COc1ccc(OC)c(NC(=O)NNS(=O)(=O)c2ccc(C)cc2C)c1 | 1% | -7 | -4 | 9% | -13%
O=C(Nc1cccc(S(=O)(=O)N2CCCCCC2)c1)c1cc(=O)c2ccccc2o1 | 3% | 18 | -3 | ? | ?
Cc1sc(NC(=O)C2CC=CCC2C(=O)O)c(C(=O)OC(C)C)c1C (centres undefined) | 6% | 25 | -5 | 21% | .
CCOC(=O)C1CCCN(C(=O)c2ccc3c(c2)NC(=O)C(N2CCOCC2)S3)C1 (centres undefined) | 2% | -9 | -2 | 8.3µM* | ?
SMILES | LmPK inh | Shiga toxin inh | CHX counter | Pf growth 48h | Pf growth 96h
Nc1cccc2c3c(oc12)CCCC3 | 0% | 11 | 9.4* | 54% | 2%
CCC(NC(=O)Nc1ccc(O)cc1)(C(F)(F)F)C(F)(F)F | 0% | 15 | -2 | ? | .
O=c1c2ccccc2ncn1-c1ccc([N+](=O)[O-])cc1Cl | -2% | -3 | -2 | 2% | ?
CCSC1=N/C(=C\c2cccnc2)C(=O)N1c1ccccc1 | 1% | -11 | -2 | 3% | ?
Cc1ccc(/C=N/Nc2nc(C)cc(C)n2)cc1 | -1% | 57* | 14* | 9% | 12%
CN(c1ccccc1)c1nc(N2CCCC2)nc(-n2ccnc2)n1 | -2% | -23 | -3 | 5.2µM* | ?
O=C(Cc1ccccc1)NCc1n[nH]c(=S)n1-c1ccc(Br)cc1 | ? | -12 | 1 | 16% | 3%
O=C(N/N=C/c1ccc(OCc2ccccc2)cc1)c1cccs1 | -2% | 66* | 43* | ? | ?
Cc1cc(C(=O)CN2CCC(C)CC2)c(C)n1-c1ccccc1F | 2% | -5 | 2 | 89% | -32%
O=C(CC1SC(=Nc2ccccc2)N(CCc2ccccn2)C1=O)Nc1ccc(F)cc1 (centres undefined) | 2% | -5 | 10 | ? | 4.7µM*
N/C(=N\OC(=O)c1ccc(Cl)cc1)c1ccc(Cl)cc1 | 3% | 54* | 21* | ? | 2.6µM*
CSc1ccccc1NC(=O)C1=CC(c2cccs2)=NS(=O)(=O)N1C | 12% | 15* | 4 | ? | 3%
Cc1c(C(=O)NCc2cccnc2)oc2ccc(S(=O)(=O)N3CCCCC3)cc12 | 7% | 1 | -4 | 5.2µM* | ?
COc1ccc(NC(=O)CSc2ccccc2)cc1S(=O)(=O)N1CCOCC1 | -1% | 22 | 1 | -14% | 12µM*
Cc1ccccc1NC(=O)N1CCCC(c2nc(-c3ccc(C(C)C)cc3)no2)C1 (centres undefined) | 6% | -1 | 26* | -15% | -8%
O=C(CSc1n[nH]c(=O)[nH]c1=O)Nc1ccc(Br)cc1Br | . | . | . | -18% | -21%
O=C(CN1CCCC1)N1c2ccccc2Sc2ccc(C(F)(F)F)cc21 | 4% | -1 | -4 | ? | 2%
CN1CCN(S(=O)(=O)c2ccc(NC(=S)NC(=O)c3ccccc3)cc2)CC1 | 0% | 36 | 21* | -28% | .
CCN(CC)C(=O)c1ccc2c3c(cccc13)C(=O)N(CCc1ccc(OC)c(OC)c1)C2=O | -7% | -13 | -4 | ? | ?
Cc1ccccc1N(CC(=O)N/N=C/c1ccc(N(C)C)cc1)C(=O)c1ccccc1 | -1% | 31 | 34* | 7% | .
COc1cc(NC(=O)Nn2cnnc2)cc(OC)c1OC | 5% | -9 | -1 | 17% | 6%
CCOC(=O)CSc1nc(C)cc(C)c1C#N | 6% | -12 | -1 | 19% | .
O=C(Cc1cccs1)Nc1ccccc1-c1nc2ccccc2[nH]1 | 1% | -2 | -4 | ? | 8%
Cc1cc(C(=O)Cn2nc(C(=O)O)c3ccccc3c2=O)c(C)n1-c1ccc(F)cc1 | 1% | 155* | 49* | 27% | 126%

From PubChem
